Source: PubChem BioAssay (NCATS)
Inconclusive results are not listed. A call without a number means that no potency is given here. Calls of active or inactive are those of the source. The call rests on the fitted dose curve; in most records, active means well fitted inhibition curve with a large enough effect; inconclusive means small, poorly fitted or top-dose-only effect; inactive means flat fitted curve, though single readings scatter. Bridge positions count the residues as written; N and C are the ends. Square brackets hold non-standard residues; d marks the D form. Peptide text beside a SMILES is read from it. * marks the point of attachment. Ileψ(thiazoline)Cys = CC[C@H](C)[C@H](N)C1=N[C@H](C(=O)*)CS1; d(aIle) = CC[C@H](C)[C@@H](N)C(=O)O; dOrn = NCCC[C@@H](N)C(=O)O

How the values were obtained:
Assay in all cases: qHTS profiling for inhibitors of Plasmodium falciparum proliferation (AID 504749); further: nearly all actives have a fitted effect of over 60% in size
Conditions in all cases: P. falciparum in erythrocytes, SYBR Green DNA, 72 h; series mostly up to 12.8 µM
[1] = test system: AA1029
Method in brief: (§1)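 SYBR Green fluorescence of parasite DNA, read after lysis and overnight dark incubation, measured growth over 72 h in erythrocyte culture at 0.3% parasitemia and 2.5% hematocrit. Data normalised to DMSO and 0.29 uM artemisinin, with plate-drift correction.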

[2] = test system: CP185
Method in brief: as §1

[3] = test system: CP192
Method in brief: as §1

[4] = test system: CP211
Method in brief: as §1

[5] = test system: CP215
Method in brief: as §1

[6] = test system: CP237
Method in brief: as §1

[7] = test system: CP260
Method in brief: as §1

[8] = test system: CP265
Method in brief: as §1

[9] = test system: CP268
Method in brief: as §1

[10] = test system: CP269
Method in brief: as §1

[11] = test system: CP325
Method in brief: as §1

[12] = test system: DIV30
Method in brief: as §1

[13] = test system: Dd2
Method in brief: as §1

[14] = test system: ECU
Method in brief: as §1

[15] = test system: HB3
Method in brief: as §1

[16] = test system: ICS
Method in brief: as §1

[17] = test system: PC26
Method in brief: as §1

[18] = test system: TAB113
Method in brief: as §1

[19] = test system: TAB165
Method in brief: as §1

[20] = test system: 7G8
Method in brief: as §1
Potency means the concentration at half of the fitted maximal effect.

Structure (SMILES) | Potency [1] | Potency [2] | Potency [3] | Potency [4] | Potency [5] | Potency [6] | Potency [7] | Potency [8] | Potency [9] | Potency [10] | Potency [11] | Potency [12] | Potency [13] | Potency [14] | Potency [15] | Potency [16] | Potency [17] | Potency [18] | Potency [19] | Potency [20]
CC(=O)OCC(=O)[C@@]12OC(C)(C)O[C@@H]1C[C@H]1[C@H]3C[C@H](F)C4=CC(=O)C=C[C@@]4(C)[C@]3(F)[C@H](O)C[C@@]12C | inactive | inactive | inactive | inactive | inactive | inactive | inactive | inactive | inactive | inactive | inactive | inactive | inactive | inactive | inactive | inactive | inactive | inactive | inactive | 
CCCCC[C@H](O)/C=C\[C@H]1[C@H](C/C=C\CCCC(=O)O)[C@@H](O)C[C@H]1O (tested in a mixture with another compound) | inactive | inactive | inactive | inactive | inactive | inactive | inactive | inactive | inactive | inactive | inactive | inactive | inactive | inactive | inactive | inactive | inactive | inactive | inactive | inactive
CS(=O)(=O)c1ccc([C@H](O)[C@H](CO)NC(=O)C(Cl)Cl)cc1 |  |  | inactive |  |  |  | inactive | inactive |  |  |  | inactive |  |  | inactive |  | inactive | inactive |  | inactive
COc1ccc(OC)c([C@H](O)CNC(=O)CN)c1 | inactive | inactive | inactive | inactive | inactive | inactive | inactive | inactive | inactive | inactive | inactive | inactive | inactive | inactive | inactive | inactive | inactive | inactive | inactive | inactive
C[C@@H]1C[C@H]2[C@@H]3C[C@H](F)C4=CC(=O)C=C[C@@]4(C)[C@]3(F)[C@H](O)C[C@]2(C)[C@@]1(O)C(=O)CO | inactive | inactive | inactive | inactive | inactive | inactive | inactive | inactive | inactive | inactive | inactive | inactive | inactive | inactive | inactive | inactive | inactive | inactive | inactive | inactive
NCc1ccccc1CC(=O)N[C@@H]1C(=O)N2C(C(=O)O)=C(CSc3nnnn3CC(=O)O)CS[C@@H]12 | inactive | inactive | inactive | inactive | inactive | inactive | inactive | inactive | inactive | inactive | inactive |  | inactive | inactive | inactive | inactive | inactive | inactive | inactive | inactive
CCC(=O)OCC(=O)[C@@]1(OC(=O)CC)[C@H](C)C[C@@H]2[C@@H]3[C@H]([C@@H](O)C[C@@]21C)[C@]1(C)C=CC(=O)C=C1C[C@@H]3Cl | inactive | inactive | inactive | inactive |  |  | 3.98 µM (active) |  |  |  |  |  |  |  | 3.55 µM (active) | 1.12 µM (active) |  |  | 3.98 µM (active) | 1 µM (active)
CC[C@H](C)[C@H](N)C1=N[C@H](C(=O)N[C@@H](CC(C)C)C(=O)N[C@@H](CCC(=O)O)C(=O)N[C@@H](C(=O)N[C@H]2CCCCNC(=O)[C@@H](CC(N)=O)NC(=O)[C@@H](CC(=O)O)NC(=O)[C@@H](Cc3cnc[nH]3)NC(=O)[C@@H](Cc3ccccc3)NC(=O)[C@@H]([C@@H](C)CC)NC(=O)[C@@H](CCCN)NC2=O)[C@@H](C)CC)CS1 ({Ileψ(thiazoline)Cys}-LE[d(aIle)]K[dOrn][d(aIle)][dF][dH][dD][dN]; lactam 4-C) | inactive | inactive | inactive | inactive | inactive | inactive | inactive | inactive | inactive | inactive | inactive | inactive | inactive | inactive | inactive | inactive | inactive | inactive | inactive | inactive
CO[C@@H]1C[C@H](O[C@H]2[C@@H](C)[C@H](O[C@@H]3O[C@@H](C)C[C@@H](N(C)C)[C@@H]3OC(C)=O)[C@H](C)C[C@]3(CO3)C(=O)[C@H](C)[C@H](OC(C)=O)[C@H](C)[C@H](C)OC(=O)[C@@H]2C)O[C@H](C)[C@@H]1OC(C)=O | inactive | inactive | inactive | inactive | inactive | inactive | inactive | inactive | inactive | inactive | inactive | inactive | inactive | inactive | inactive | inactive | inactive | inactive | inactive | inactive
C[C@H](O)Cn1cnc2c1c(=O)n(C)c(=O)n2C | inactive | inactive | inactive | inactive | inactive | inactive | inactive | inactive | inactive | inactive | inactive | inactive | inactive | inactive | inactive | inactive | inactive | inactive | inactive | inactive
CCN[C@@H]1C[C@H](N)[C@H](O[C@H]2OC(CN)=CC[C@H]2N)[C@@H](O)[C@H]1O[C@H]1OC[C@@](C)(O)[C@@H](NC)[C@@H]1O | inactive | inactive | inactive | inactive | inactive | inactive | inactive | inactive | inactive | inactive | inactive | inactive | inactive | inactive | inactive | inactive | inactive | inactive | inactive | inactive
CCC[C@@H]1O[C@@H]2C[C@@H]3[C@H]4CCC5=CC(=O)C=C[C@@]5(C)[C@H]4[C@H](O)C[C@@]3(C)[C@@]2(C(=O)CO)O1 | 11.2 µM (active) |  |  |  | 15.1 µM (active) |  |  |  | inactive |  |  |  | 12.6 µM (active) | 7.08 µM (active) |  | 6.31 µM (active) | 7.57 µM (active) |  | 11.2 µM (active) | 4.47 µM (active)
C[C@H](C(=O)O)c1cccc(Oc2ccccc2)c1 | inactive | inactive | inactive | inactive | inactive | inactive | inactive | inactive | inactive | inactive | inactive | inactive | inactive | inactive | inactive | inactive | inactive | inactive | inactive | 
C#C[C@]1(O)CC[C@@H]2[C@H]3CCC4=CCCC[C@@H]4[C@@H]3CC[C@@]21C | inactive | inactive | inactive | inactive | inactive | inactive | inactive | inactive | inactive | inactive | inactive | inactive | inactive | inactive | inactive | inactive | inactive | inactive | inactive | inactive
COc1ccccc1OC[C@H](O)CO | inactive | inactive | inactive | inactive | inactive | inactive | inactive | inactive | inactive | inactive | inactive | inactive | inactive | inactive | inactive | inactive | inactive | inactive | inactive | inactive
c1ccc2c(c1)CCC[C@@H]2C1=NCCN1 | inactive | inactive | inactive | inactive | inactive | inactive | inactive | inactive | inactive | inactive | inactive | inactive | inactive | inactive | inactive | inactive | inactive | inactive | inactive | inactive
NC[C@@H]1O[C@@H](O[C@H]2[C@H](O)[C@H](O[C@@H]3O[C@H](CO)[C@@H](O)[C@H](N)[C@@H]3O)[C@@H](N)C[C@H]2N)[C@H](N)C[C@@H]1O | inactive | inactive | inactive | inactive | inactive | inactive | inactive | inactive | inactive | inactive | inactive | inactive | inactive | inactive | inactive | inactive | inactive | inactive | inactive | inactive
CCC(=O)O[C@@]1(C(=O)SCF)[C@@H](C)C[C@H]2[C@@H]3C[C@@H](F)C4=CC(=O)C=C[C@@]4(C)[C@]3(F)[C@@H](O)C[C@]21C |  |  | inactive | inactive | inactive |  |  |  | inactive |  | inactive |  |  |  |  | 2.51 µM (active) |  |  | 3.16 µM (active) | 2.82 µM (active)
Cc1ccsc1/C=C\C1=NCCCN1C | inactive | inactive | inactive | inactive | inactive | inactive | inactive | inactive | inactive | inactive | inactive | inactive | inactive | inactive | inactive | inactive | inactive | inactive | inactive | inactive
C[C@H](CCC(=O)O)[C@H]1CC[C@@H]2[C@@H]3[C@@H](O)C[C@H]4C[C@@H](O)CC[C@@]4(C)[C@H]3CC[C@@]21C | inactive | inactive | inactive | inactive | inactive | inactive | inactive |  | inactive | inactive | inactive | inactive | inactive | inactive | inactive | inactive | inactive | inactive | inactive | inactive
CCc1c(C)[nH]c2c1C(=O)[C@H](CN1CCOCC1)CC2 | inactive | inactive | inactive | inactive | inactive | inactive | inactive | inactive | inactive | inactive | inactive | inactive | inactive | inactive | inactive | inactive | inactive | inactive | inactive | inactive
CCN[C@@H]1CN(CCCOC)S(=O)(=O)c2sc(S(N)(=O)=O)cc21 | inactive | inactive | inactive | inactive | inactive | inactive | inactive | inactive | inactive | inactive | inactive | inactive | inactive | inactive | inactive | inactive | inactive | inactive | inactive | inactive
C[C@H]1CS(=O)(=O)CCN1/N=C\c1ccc([N+](=O)[O-])o1 | inactive | inactive | inactive | inactive | inactive | inactive |  | inactive | inactive | inactive | inactive | inactive | inactive | inactive | inactive | inactive | inactive | inactive | inactive | 
Cc1cccc(CN2CCN([C@@H](c3ccccc3)c3ccc(Cl)cc3)CC2)c1 |  |  |  | inactive | inactive | inactive |  |  | inactive | inactive | inactive |  |  |  |  | 2.82 µM (active) |  |  |  | 3.55 µM (active)
CCOC(=O)O[C@@H](C)OC(=O)[C@@H]1N2C(=O)[C@@H](NC(=O)[C@@H](N)c3ccccc3)[C@H]2SC1(C)C | inactive | inactive |  | inactive | inactive | inactive | inactive | inactive | inactive | inactive | inactive | inactive | inactive | inactive | inactive | inactive | inactive | inactive | inactive | inactive
